Data published in the supplement of paper PMC10646978.
± gives the standard deviation.

Tests used:
Conditions in all cases: modulator concentration 10 µM
[1] = system: RAW-Dual (murine macrophage reporter line); assay: NF-kB reporter (SEAP) activity fold change vs agonist alone; higher = enhanced NF-kB activity
Summary of the method: (§1)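 Overnight stimulation with a PRR agonist followed pre-incubation for 1 hour at 37 °C with compound at 10 μM final. This was done in RAW-Dual murine macrophage reporter cells seeded at 50 000 per well in 384-well plates. NF-κB (SEAP, QUANTI-Blue absorbance at 620 nm) and IRF (Lucia luciferase, QUANTI-Luc luminescence) were read from the supernatant. Each reporter's fold change relative to the mean agonist-only control on the same plate was averaged over replicate plates.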

[2] = system: RAW-Dual (murine macrophage reporter line); assay: IRF reporter (Lucia luciferase) activity fold change vs agonist alone; higher = enhanced IRF activity
Summary of the method: as §1

[3] = system: RAW-Dual (murine macrophage reporter line); assay: viability score (confluency relative to resting cells, overnight) (fraction); higher = more viable, active = viable (0.7 or more)
Summary of the method: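 RAW-Dual macrophages in 384-well plates were exposed overnight to compound at 10 μM final. Confluency was imaged with IncuCyte, and two confluency masks were generated with IncuCyte software over all imaged wells. The viability score is confluency expressed relative to resting cells. Compounds were called viable if both masks exceeded 70% of resting cells.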

[4] = agonist: CpG ODN 1826 0.5 ug/mL

| Structure (SMILES) | NF-kB reporter [1, 4] | NF-kB reporter ([1]; agonist: LPS 0.1 ug/mL) | NF-kB reporter ([1]; agonist: MPLA […]) | IRF reporter ([2]; agonist: 3'3'-cGAMP 10 ug/mL) | IRF reporter ([2]; agonist: LPS 0.1 ug/mL) | IRF reporter ([2]; agonist: MPLA […]) | viability score [3] |
| --- | --- | --- | --- | --- | --- | --- | --- |
| CCCN(CCC)C(=O)C1=Cc2ccc(-c3ccc(C(=O)N4CCCC4)cc3)cc2N=C(N)C1 | 0.432 ± 0.022 | 1.08 ± 0.17 | 1.12 ± 0.11 | 0.724 ± 0.034 | 1.29 ± 0.29 | 1.58 ± 0.49 | 0.957 (active) |
| COc1ccc(CC(=O)N2CCCc3ccccc32)cc1OC | 0.909 ± 0.078 | 0.778 ± 0.054 | 1.01 ± 0.09 | 0.973 ± 0.046 | 1.41 ± 0.1 | 1.6 ± 0.17 | 1.02 (active) |
| Oc1c2c(nc3cc(-c4ccc(Br)cc4)nn13)CCS2 | 1.06 ± 0.084 | 1.04 ± 0.064 | 0.857 ± 0.082 | 0.857 ± 0.03 | 1.19 ± 0.16 | 0.921 ± 0.2 | 1.01 (active) |
| CN(C)CCCNc1cc(C(C)(C)C)nc2c(-c3ccccc3)cnn12 | 0.172 ± 0.017 | 0.13 ± 0.012 | 1.23 ± 0.18 | 0.0482 ± 0.0069 | 0.0973 ± 0.0058 | 0.712 ± 0.34 | 0.0497 (inactive) |
| COc1cccc(-n2c(SCc3ccc(F)cc3)nc3c([nH]c4ccccc43)c2=O)c1 | 0.568 ± 0.034 | 1.14 ± 0.077 | 0.693 ± 0.06 | 0.717 ± 0.033 | 1.33 ± 0.15 | 0.902 ± 0.13 | 0.972 (active) |
| N=C(N)c1ccc(OCCCCCOc2ccc(C(=N)N)cc2)cc1.O=S(=O)(O)CCO.O=S(=O)(O)CCO | 0.243 ± 0.017 | 0.46 ± 0.037 | 0.492 ± 0.027 | 0.715 ± 0.079 | 1.18 ± 0.2 | 0.788 ± 0.16 | 0.305 (inactive) |
| Cc1ccc(C(=O)NC(=Cc2ccccc2)C(=O)NCCCn2ccnc2)cc1 | 0.949 ± 0.077 | 1.03 ± 0.069 | 0.907 ± 0.083 | 1.01 ± 0.045 | 1.45 ± 0.25 | 1.12 ± 0.074 | 1.01 (active) |
| CCc1ccc2nc(NCCCN3CCOCC3)sc2c1 | 0.924 ± 0.057 | 1.02 ± 0.083 | 0.971 ± 0.058 | 0.866 ± 0.04 | 1.19 ± 0.27 | 1.3 ± 0.34 | 0.99 (active) |
| COC(=O)c1cccc(Nc2nc(C=Cc3ccccc3)nc3ccccc23)c1 | 1.3 ± 0.12 | 1.28 ± 0.1 | 5.46 ± 0.19 | 0.658 ± 0.023 | 0.945 ± 0.14 | 5.98 ± 0.47 | 0.851 (active) |
| CC1C(=O)N2CCCc3cc(S(=O)(=O)N4CCN(c5cccc(Cl)c5)CC4)cc1c32 (stereo unspecified) | 0.755 ± 0.24 | 0.894 ± 0.073 | 0.971 ± 0.052 | 0.598 ± 0.044 | 1.2 ± 0.23 | 1.22 ± 0.37 | 0.996 (active) |
| CC[C@@]1(O)C(=O)OCc2c1cc1n(c2=O)Cc2cc3c(CN(C)C)c(O)ccc3nc2-1 [Prestw-1196] | 2.33 ± 0.13 | 1.27 ± 0.08 | 2.43 ± 0.16 | 2.88 ± 0.099 | 3.79 ± 0.35 | 3.07 ± 0.43 | 0.689 (inactive) |
| CCN(CC)c1ccc(C=Nn2nnnc2N)c(O)c1 | 1.01 ± 0.078 | 0.869 ± 0.1 | 1.13 ± 0.11 | 0.942 ± 0.039 | 1.06 ± 0.13 | 1.44 ± 0.29 | 0.955 (active) |
| CN1CCN(CCCN2c3ccccc3Sc3ccc(Cl)cc32)CC1.O=C(O)/C=C\C(=O)O.O=C(O)/C=C\C(=O)O | 1.01 ± 0.049 | 1.14 ± 0.098 | 2.15 ± 0.15 | 0.14 ± 0.012 | 0.479 ± 0.12 | 0.435 ± 0.13 | 0.86 (active) |
